PubChem BioAssay (NCI)
The panel holds about 79,000 compounds, 15% with a hit somewhere; the sample as a whole holds those more often. Rule as the data show it: active = growth inhibition above about 70%; inactive = the rest.

Columns and labels:
[1] = NCI Yeast Anticancer Drug Screen. Data for the rad50 strain (AID 155);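 also: 0% = growth of vehicle-only cultures of the same strain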; conditions: S. cerevisiae rad50 strain growth inhibition; at 50.0 µM; active compounds read high
Method in brief: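 Yeast carrying a defined DNA repair defect were exposed to test compounds, and growth was compared with vehicle-treated controls to give percent inhibition.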

[2] = NCI Yeast Anticancer Drug Screen. Data for the mec2-1 strain (AID 157); conditions: S. cerevisiae mec2-1 strain, at 50.0 µM, active compounds read high
Method in brief: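 Compounds were applied to mec2-1 yeast cells. Their growth was then compared with that of vehicle-treated cultures to give growth inhibition.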

[3] = NCI Yeast Anticancer Drug Screen. Data for the sgs1 mgt1 strain (AID 161);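 also: 0% = growth of cultures given vehicle only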; conditions: S. cerevisiae sgs1 mgt1 strain, at 50.0 µM, active compounds read high
Method in brief: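 This yeast growth screen uses a strain with defined DNA-repair lesions; compound-treated growth is compared with vehicle-treated growth.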

[4] = NCI Yeast Anticancer Drug Screen. Data for the cln2 rad14 strain (AID 165);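 also: 0% = growth equal to vehicle treated cultures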; conditions: S. cerevisiae cln2 rad14 strain, at 50.0 µM, active compounds read high
Method in brief: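 Strain: cln2 rad14 yeast, altered in cell cycle control and DNA damage repair. Read-out: growth inhibition vs vehicle.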

[5] = NCI Yeast Anticancer Drug Screen. Data for the bub3 strain (AID 167); conditions: S. cerevisiae bub3 mutant strain, at 50.0 µM, active compounds read high
Method in brief: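 Compounds were applied to a genetically altered yeast strain carrying a cell-cycle control defect. Growth inhibition was scored against vehicle-treated controls.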

[6] = NCI Yeast Anticancer Drug Screen. Data for the mlh1 rad18 strain (AID 175); conditions: S. cerevisiae mlh1 rad18 strain growth inhibition; at 50.0 µM; active compounds read high
Method in brief: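 A repair-deficient yeast strain is exposed to test compound, and growth is scored relative to vehicle-treated controls.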

Measured: growth inhibition

COc1ccc2c(c1)CC[C@@H]1[C@@H]2CC[C@]2(C)C(=O)/C(=N/O)C[C@@H]12
inactive: [1] -15% | [2] 4.85% | [3] 1.85% | [4] -34% | [5] 31.5% | [6] -14.2%

O=[N+]([O-])C[C@@]12O[C@]3(O)C4C5CC(C6C5C3C61)C42 (stereo partly specified)
inactive: [1] 6.35% | [2] 10.5% | [3] 15.3% | [4] 2.7% | [5] 1.2% | [6] 8.05%

COc1ccc(C(=O)C(CO)Oc2ccccc2OC)cc1OC (stereo unspecified)
inactive: [1] -3.05% | [2] 7.5% | [3] -20.2% | [4] 4.25% | [5] -13.5% | [6] -1.35%

CCOC(=O)C(=O)OCC
inactive: [1] 24.9% | [2] -1.05% | [3] -19.1% | [4] -3.7% | [5] 29.8% | [6] 13.8%

O=C1C=CC(=O)C2C1C21C2CCCC(C2)C2CCCC1C2 (stereo unspecified)
inactive: [1] -11.2% | [2] 16.3% | [3] 4.05% | [4] -23% | [5] -0.65% | [6] 20.1%

CC1=NN(c2ccccc2)C(N)C1 (stereo unspecified)
inactive: [1] 17.7% | [2] 17.7% | [3] 23.3% | [4] 11.5% | [5] 25.4% | [6] 13.2%

COc1cccc2c(Nc3ccc(S(=O)(=O)Nc4ncccn4)cc3)c3ccc([N+](=O)[O-])cc3nc12
inactive: [1] 59.8% | [2] 12.1% | [3] 29.2% | [4] 11.2% | [5] 32.2% | [6] 16.2%

O=C(S)c1ccccc1Br
inactive: [1] 1.45% | [2] 0% | [3] 11.6% | [4] -54.9% | [5] -8% | [6] 3.8%

NCCSSCCCCSSCCN
inactive: [1] -8.95% | [2] -0.7% | [3] -13.7% | [4] -43.2% | [5] -1.2% | [6] -1.9%

CC(=O)CC(=O)Nc1ccccc1C(C)C
inactive: [1] 12.9% | [2] 8.1% | [3] 16.1% | [4] 7.4% | [5] -7.85% | [6] -1.7%

CCCCCCCCCCCCCCCCCC1=Nc2cc(C)c(C)cc2NC(=O)C1
inactive: [1] -21.7% | [2] -31.6% | [3] -30.1% | [4] 7.35% | [5] -12.8% | [6] -8.1%

NC(=O)c1cccnc1
inactive: [1] 15.1% | [2] -41.4% | [3] 5.1% | [4] -27.2% | [5] -12.9% | [6] 9.95%

CCCCNc1cccc2ccccc12
inactive: [1] 50.2% | [2] 23.1% | [3] -10.2% | [4] -43.5% | [5] 2.55% | [6] 27.6%

N=c1ccc2ccccc2n1O
inactive: [1] 10.6% | [2] -3.85% | [3] -4.2% | [4] -49.1% | [5] 7.2% | [6] -7.9%

O=C(COc1ccc(Cl)cc1)N1N=C(c2ccc(Cl)cc2)CC1(O)c1ccccc1 (stereo unspecified)
inactive: [1] -15.8% | [2] -29.8% | [3] -8.9% | [4] 0.85% | [5] -18.2% | [6] -10.6%

O=S(=O)(Nc1cc(C(F)(F)F)ccc1Cl)c1ccc(F)cc1
inactive: [1] -24.3% | [2] -22.4% | [3] -34.4% | [4] 7.5% | [5] -32.6% | [6] -8%

CCc1ccccc1NC(=O)COc1ccc(Cl)cc1
inactive: [1] 5.7% | [2] 29.2% | [3] 18.8% | [4] 0.45% | [5] 34.2% | [6] 1.1%

Cn1cnc2cc(NCCO)c([N+](=O)[O-])cc2c1=O
inactive: [1] 11.1% | [2] 18.9% | [3] 4.5% | [4] 11.4% | [5] 24.4% | [6] 24.3%

COc1cc(C)nc2ccc(Cc3ccc4nc(C)cc(OC)c4c3)cc12
inactive: [1] 6.75% | [2] 6.8% | [3] -3% | [4] -14.2% | [5] 7.4% | [6] 25.6%

O=C(NC1C=Nc2ccc(Cl)cc2NC1=O)c1ccc(Cl)cc1 (stereo unspecified)
inactive: [1] 18% | [2] 20.9% | [3] 31.4% | [4] 23.6% | [5] 6.95% | [6] 31.6%

S=C1CC(c2ccccc2)Sc2ccccc2N1 (stereo unspecified)
inactive: [1] -1.45% | [2] 1.85% | [3] 13.9% | [4] 1.8% | [5] 30.3% | [6] -25.6%

CC(=O)[CH-]C(=O)c1ccccc1.CC(=O)[CH-]C(=O)c1ccccc1.CC[O-].O=C1C=C([O-])C(=O)c2ccccc21.[Ti+4]
inactive: [1] 25.4% | [2] 60.5% | [3] 63.5% | [4] 61.1% | [5] 59.9% | [6] 56.9%

O=C(O)CNC(=O)C(=O)c1c[nH]c2ccc([N+](=O)[O-])cc12
inactive: [1] -6.5% | [2] -27.8% | [3] 1.05% | [4] -7.8% | [5] -2.1% | [6] 0.2%

CC(C)(C)c1ccc(S(=O)(=O)/C=C/c2ccccc2)cc1
inactive: [1] -2.4% | [2] 35% | [3] -9.3% | [4] 26.1% | [5] 4.1% | [6] 6.3%

CC(=O)OCC1OCOC2C(COC(C)=O)OCOC12 (stereo unspecified)
inactive: [1] 3.55% | [2] 2.6% | [3] -8.15% | [4] -24.4% | [5] 3.85% | [6] -8.5%

COc1ccc(OC)c2c(=O)cc(C)oc12
inactive: [1] -15.7% | [2] -7.8% | [3] -16.3% | [4] -3.4% | [5] -7.65% | [6] -10.4%

O=C(Nc1cccc(Cc2cccc(NC(=O)c3ccccc3)c2)c1)c1ccccc1
inactive: [1] 5.65% | [2] -1.9% | [3] -11.9% | [4] -41.1% | [5] -2.35% | [6] -0.35%

O=[N+]([O-])C(Cl)C(Cl)C(Cl)=C(Cl)Cl (stereo unspecified)
inactive: [1] 23.9% | [2] 17.1% | [3] 51% | [4] 35.8% | [5] 60.8% | [6] 52.2%

O=C(Nc1ccccc1F)Oc1ccc(Cl)cc1Cl
inactive: [1] 26.8% | [2] 14.7% | [3] 20.5% | [4] 26.8% | [5] 19.4% | [6] 13.2%

O=[N+]([O-])c1ccc(N/N=C/CCCCO)c([N+](=O)[O-])c1
inactive: [1] 13.3% | [2] -4.65% | [3] -0.6% | [4] -30.6% | [5] 9.85% | [6] -5.8%

O=C(N/N=C/c1cc(-c2ccccc2Cl)c(-c2ccccc2Cl)o1)c1ccncc1
inactive: [1] 14.5% | [2] 23.6% | [3] 38.4% | [4] 28% | [5] 26.7% | [6] 28.3%

CCN(CC)c1ccc2c(c1)Oc1cc(N(CC)CC)ccc1C2c1ccccc1C(=O)O
inactive: [1] -10.2% | [2] -32.6% | [3] -1.5% | [4] 13.8% | [5] 3.6% | [6] -3.45%

COC(=O)C(C)Oc1ccccc1 (stereo unspecified)
inactive: [1] 2.35% | [2] -28.2% | [3] -9.4% | [4] -4.8% | [5] -10% | [6] -18.5%

Nc1ccn([C@H]2CO[C@@H](CO)O2)c(=O)n1
inactive: [1] -53% | [2] -46.4% | [3] -18.7% | [4] 0.75% | [5] -14.7% | [6] -22.2%

Cc1cc2c(cc1C)NC1=C(N2)OC(c2cccc(O)c2)C1=O (stereo unspecified)
inactive: [1] 1.9% | [2] -16.9% | [3] 1.55% | [4] 4.4% | [5] -31.4% | [6] 11.8%

Cc1ccc([N+](=O)[O-])cc1NC(=O)C(=O)Cc1cc(=O)oc2cc(O)ccc12
inactive: [1] -4.85% | [2] -22.9% | [3] -28.3% | [4] 23.9% | [5] -16.1% | [6] -6.25%

CN1Cc2ccccc2C1
inactive: [1] 0.75% | [2] -3.5% | [3] 1.7% | [4] 10.4% | [5] 17.4% | [6] 5.55%

CC(=O)/C(=C\n1c(=S)[nH]c2ccc([N+](=O)[O-])cc21)C(=O)Nc1ccccc1C
inactive: [1] 2.1% | [2] -44.8% | [3] -5.05% | [4] -2.8% | [5] -20.4% | [6] -7.3%

O=C(O)C1C=CC2OC2C1C(=O)O (stereo unspecified)
inactive: [1] 2.9% | [2] -28.2% | [3] -5.95% | [4] -31.9% | [5] 1.1% | [6] 4.7%

CC1=CC2C(c3ccccc3)Nc3ccccc3N2C1=O (stereo unspecified)
inactive: [1] 32.6% | [2] 8.4% | [3] 10.2% | [4] 8.45% | [5] -8.65% | [6] -6.45%

C[N+](C)(C)CC(=O)N/N=C(/C=C/c1ccccc1)CC1OC(=O)c2ccccc21 (stereo unspecified)
inactive: [1] -9.65% | [2] -11.4% | [3] -3.5% | [4] 16.2% | [5] -7.5% | [6] 3.9%
